Results taken from article PMC12136788.
Where a chain is given by its changes, count along the chain named. The full ranking holds about 5,800 sequences; the median of “enrichment r” is about 0.68, and the highest 2% start at about 11. This is one part of a sample in which the highest values are shown more often than they occur.

T1: UNK ZnF1-6 (called full-length) (human, UniProt Q9C0B0 30-357)
T1 sequence: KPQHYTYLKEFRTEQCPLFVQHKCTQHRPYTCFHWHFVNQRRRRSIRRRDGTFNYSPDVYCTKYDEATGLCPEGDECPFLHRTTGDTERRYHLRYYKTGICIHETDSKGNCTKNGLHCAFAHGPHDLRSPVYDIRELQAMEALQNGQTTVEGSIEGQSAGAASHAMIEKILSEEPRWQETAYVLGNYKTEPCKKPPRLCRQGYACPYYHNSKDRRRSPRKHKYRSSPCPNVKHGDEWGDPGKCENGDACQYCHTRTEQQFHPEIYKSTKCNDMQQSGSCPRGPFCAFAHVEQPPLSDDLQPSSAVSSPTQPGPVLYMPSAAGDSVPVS

B1: chr10:11920118:11920232:-|3pUTR|ENSG00000151461|unk|FALSE|unique (ssRNA)
RNA: GGGAGUUCUACAGUCCGACGAUCGUAGUAUAUUUAGUCGGAGAGCACAUCUGUAUGCGACAACUUGAUUACAUCUUUUUUUCUAGCUAUUUUGCAUUUUUUCUUUUACCAUGUUUCAGUUUCUGCAUGUAGAUUUAAAUAAAACAACAGAGGAUUGAGCAUCA
B2: chr10:62806226:62806343:+|3pUTR|ENSG00000181915|unk|FALSE|unique (ssRNA)
RNA: GGGAGUUCUACAGUCCGACGAUCCUACCCCUUAGUUAAAUAGGGUUUAUUUUCCACUCAUGCCCUUAUGCCUUUUUUUCUUAUAGUUUUUUAACUUAUUGACUGUGCAUGACCCAGUGGUUUGAAUUGUUUUUAGUUCAAGUCCAACAGAGGAUUGAGCAUCA
B3: chr1:3780741:3780842:-|3pUTR|ENSG00000130764|unk|total|mutant (ssRNA)
RNA: GGGAGUUCUACAGUCCGACGAUCCCAAGCCGCUGGGACUACAGGUGUGUGCCACUAAGCUCAGCUAAUUUUUGUAUUUUCCGCCGAGACGGGGUUUCACCAUUUUGACCAGGAUGGUCUUGAUCUCUUGACCUCAUGAUCUGUCAACAGAGGAUUGAGCAUCA
B4: chr20:45898604:45898705:+|3pUTR|ENSG00000064601|unk|total|mutant (ssRNA)
RNA: GGGAGUUCUACAGUCCGACGAUCAGAGCCCUGUACAUCCCAGACUGGGCCCAGGGUCUCCCACCGACAGCCUGGGGGCAAGUCCGCACUUUAUUCCCGCAGCAGUUCCUGAAUGGGGUGGCCUGGCCCCUUCUCUGCUUAAAGCAACAGAGGAUUGAGCAUCA
B5: chr17:47844907:47847298:-|three_prime_utr|ENSG00000189120|control|control|control (ssRNA)
RNA: GGGAGUUCUACAGUCCGACGAUCAAGGUGCGUAUUUAUUCAGGGAGGAGGAAAAGUGGUGCAGGGACAGGGAGAUGGGGCGCUAGGGGUUCUUAGUCUCUGGGGCUACUAGGCAGGAUGAAUUUGACUGGGUCGGUAGGAGCUCAACAGAGGAUUGAGCAUCA
B6: chr5:134606522:134606623:-|3pUTR|ENSG00000152700|msi1_unk|FALSE|overlapping (ssRNA)
RNA: GGGAGUUCUACAGUCCGACGAUCAACUAUAAACCAUAUUUAAAAGCUCAUCAUGUUAAAUUUUUUAUGUACUUUUCUGGAACUAGUUUUUAAAUUUUAGAUUAUAUGUCCACCUAUCUUAAGUGUACAGUUAAUAAUUAGCUUCAACAGAGGAUUGAGCAUCA
B7: chr6:142752714:142752806:-|3pUTR|ENSG00000010818|msi1_unk|FALSE|overlapping (ssRNA)
RNA: GGGAGUUCUACAGUCCGACGAUCUUUUCUUUACUUUGCUUAUAUUCUUAUAAGCAUUUUUUAGCAGUAAUUUGUACAUAUUUUAGAAUUUGUGUAUCUGCUUUGUAAUAAAUGUAAUUUCUUUCCUUUUUUGGACACUUGGAUCAACAGAGGAUUGAGCAUCA
B8: ENSG00000198589:be:win_9001|3pUTR|ENSG00000198589|bound_else_gene|NA|bound_elsewhere_windowed (ssRNA)
RNA: GGGAGUUCUACAGUCCGACGAUCUUCUUCAGCACUAAUAUUUCUGGGAUUUAAAUAGUAAUGUUUAAAUUAUGGUAAAUGUAAUUUAAAACAUCUCAAUUAAGUCUGUCUAUCAAUAUUGUUCUUCAAGCAUGUUUUAGACCUCAACAGAGGAUUGAGCAUCA
B9: ENSG00000070961:be:win_251|CDS|ENSG00000070961|bound_else_gene|NA|bound_elsewhere_windowed (ssRNA)
RNA: GGGAGUUCUACAGUCCGACGAUCUGUUUGGAAAGAAUUUUAUACCUCCUAAAAAGCCAAAAACCUUUCUUCAAUUAGUAUGGGAAGCAUUACAAGAUGUCACUUUAAUUAUAUUAGAAAUUGCAGCCAUAGUAUCAUUGGGCCCAACAGAGGAUUGAGCAUCA
B10: chr8:23843870:23844003:-|3pUTR|ENSG00000159167|msi1|FALSE|unique (ssRNA)
RNA: GGGAGUUCUACAGUCCGACGAUCAAUUCCAGAGGACUCUGCUUAAACAAAGCAGUAUAUAAUAACUUUAUUGCAUAUAGAUUUAGUUUUGUAACUUAGCUUUAUUUUUCUUUUCCUGGGAAUGGAAUAACUAUCUCACUUCCACAACAGAGGAUUGAGCAUCA
B11: chr3:167478683:167478996:-|three_prime_utr|ENSG00000174776|control|control|control (ssRNA)
RNA: GGGAGUUCUACAGUCCGACGAUCCUGCCUUUUAUUUUAUUUUAUAUUUAAACUUCAGGAAGUUUUCUCUUCAUGGGAUAAUUUAGUACUGCUUUUAUCUAUCAUCUGUCAAUUUCUCUGUAUUCUUAAUAAAAUAAAUAUUGACAACAGAGGAUUGAGCAUCA
B12: chr5:134606522:134606623:-|3pUTR|ENSG00000152700|msi1_unk|total|mutant (ssRNA)
RNA: B6 RNA with U83C, A84C, U97C, A98C, U138C, A139C
B13: chr9:14618660:14618761:-|3pUTR|ENSG00000175893|msi1|FALSE|unique (ssRNA)
RNA: GGGAGUUCUACAGUCCGACGAUCUUAGCUUUCCACAGGGAUUUCUUGAAAUGCUUUUGUUAUUAAACUCAAAAGGCAGUGAUUAGGAUGAAAUAAUUGUACAUAAUUUAUUUUAGUACUGACAGUGUUACAGAUUCUAAUUUACAACAGAGGAUUGAGCAUCA
B14: ENSG00000070961:be:win_6101|3pUTR|ENSG00000070961|bound_else_gene|NA|bound_elsewhere_windowed (ssRNA)
RNA: GGGAGUUCUACAGUCCGACGAUCUAAAGAUCUUGGAUCCCAUUAUAUAGUAUGUAUAGCUGAAAUCUGUAAUUCAAUCACUUUUUCUCUUUUAUCCUCUAACCAAAAAAUUGUUUAAUUUUGCAUCCCAAAUGUUUUUAAUCUCAACAGAGGAUUGAGCAUCA
B15: ENSG00000070961:be:win_6051|3pUTR|ENSG00000070961|bound_else_gene|NA|bound_elsewhere_windowed (ssRNA)
RNA: GGGAGUUCUACAGUCCGACGAUCCAGAAAUUUCCAGAGCAUUAUGUAGGUAGAAAAAAAUGCAAGCAAGCUGUUAAAGAUCUUGGAUCCCAUUAUAUAGUAUGUAUAGCUGAAAUCUGUAAUUCAAUCACUUUUUCUCUUUUACAACAGAGGAUUGAGCAUCA
B16: chr17:67340809:67340863:-|CDS_3pUTR|ENSG00000197170|msi1_unk|FALSE|overlapping (ssRNA)
RNA: GGGAGUUCUACAGUCCGACGAUCACAAAACUACGCAUCUCAUAGCCAAAGAGGAGAUGAUACAUAAUCUACAAUAAGGGUCUUAGUGCUUUAGAAAAAAGUUAAAAUUGGAAGUCAUUAAAAAAAGACUGUUAUAAUGGUGUACAACAGAGGAUUGAGCAUCA
B17: chr4:110049619:110049852:-|3pUTR|ENSG00000170522|msi1|FALSE|unique (ssRNA)
RNA: GGGAGUUCUACAGUCCGACGAUCUUGUUCAAUGUGACAUAAUAGUAUUAUAAUUGGUUAAGUAGCUUAAUGAUUAGGCAAACUAGAUGAAAAGAUUAGGGGCUUCCACACUGCAUAGAUUACACGCACAUAGCCACGCAUACACAACAGAGGAUUGAGCAUCA

Target: T1, UNK ZnF1-6 (called full-length)
Experiment: nsRBNS (natural sequence RNA bind-n-seq); RBNS binding buffer (assumed for nsRBNS): 25 mM Tris pH 7.5, 150 mM KCl, 3 mM MgCl2, 0.01% Triton X-100, 500 ug/ml BSA, 20 U/ml SUPERase-In, 4 C; UNK is unkempt and MSI1 is Musashi-1; names of the RNAs are library labels; protein concentration not given here; high values mean tight binding

| Binder | binding signal [enrichment R] |
| --- | --- |
| B1 | 21.9 |
| B2 | 15.8 |
| B3 | 0.591 |
| B4 | 1.01 |
| B5 | 1.32 |
| B6 | 25.7 |
| B7 | 2.11 |
| B8 | 0.446 |
| B9 | 5.79 |
| B10 | 13.9 |
| B11 | 2.14 |
| B12 | 2.06 |
| B13 | 0.961 |
| B14 | 39 |
| B15 | 3.07 |
| B16 | 0.932 |
| B17 | 14.6 |
